# Rows were chosen to be rich in hits. Some 1.8% of all compounds tested hit in one or more screens of this group.
# GSIS activator: primary screen for activators of insulin secretion dependent on glucose, INS-1E cells, GLuc reporter luminescence | INS-1E GLuc reporter insulin secretion, 2-3 h | activation, % at 16.6 µM | 370,000 compounds, 0.61% hits | AID 743287;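 active = lowest replicate activation of at least 40%, so every replicate reaches that level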
# iPSC survival up: enhancers of human iPSC single-cell survival. survival enhancement, % at 20 µM. hiPSC single-cell survival, ATPlite luminescence; 100% = ROCK inhibitor wells, 0% = DMSO. 360,000 compounds, 0.044% hits; in the data active = survival enhancement above about 18%;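 also: cells exposed to compounds for 16 hours before the ATP read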
# ARNT-TACC3 inh: ARNT/TACC3 interaction disruption; AlphaScreen His-ARNT PAS-B/GST-TACC3 binding, luminescence; TACC3 fragment carries E629A point mutation; inhibition, % at 9.99 µM; 390,000 compounds, 0.66% hits; AID 623870;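 active = mean inhibition of replicates at least 50% and at least half of replicates each reaching 50%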
# ABCB6 inh 2: human ABCB6 transporter inhibition; Q9NP58; K562-ABCB6 porphyrin accumulation, flow cytometry, 1 h; stronger effect = lower value; fluorescence ratio to DMSO, % at 10 µM; 360,000 compounds, 0.19% hits; AID 602162;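 active = fluorescence ratio to DMSO below 75%, the collection mean minus 3 SD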;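 also: signal is porphyrin accumulated inside mitochondria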
# Target sequence (Q9NP58 whole entry, looked up): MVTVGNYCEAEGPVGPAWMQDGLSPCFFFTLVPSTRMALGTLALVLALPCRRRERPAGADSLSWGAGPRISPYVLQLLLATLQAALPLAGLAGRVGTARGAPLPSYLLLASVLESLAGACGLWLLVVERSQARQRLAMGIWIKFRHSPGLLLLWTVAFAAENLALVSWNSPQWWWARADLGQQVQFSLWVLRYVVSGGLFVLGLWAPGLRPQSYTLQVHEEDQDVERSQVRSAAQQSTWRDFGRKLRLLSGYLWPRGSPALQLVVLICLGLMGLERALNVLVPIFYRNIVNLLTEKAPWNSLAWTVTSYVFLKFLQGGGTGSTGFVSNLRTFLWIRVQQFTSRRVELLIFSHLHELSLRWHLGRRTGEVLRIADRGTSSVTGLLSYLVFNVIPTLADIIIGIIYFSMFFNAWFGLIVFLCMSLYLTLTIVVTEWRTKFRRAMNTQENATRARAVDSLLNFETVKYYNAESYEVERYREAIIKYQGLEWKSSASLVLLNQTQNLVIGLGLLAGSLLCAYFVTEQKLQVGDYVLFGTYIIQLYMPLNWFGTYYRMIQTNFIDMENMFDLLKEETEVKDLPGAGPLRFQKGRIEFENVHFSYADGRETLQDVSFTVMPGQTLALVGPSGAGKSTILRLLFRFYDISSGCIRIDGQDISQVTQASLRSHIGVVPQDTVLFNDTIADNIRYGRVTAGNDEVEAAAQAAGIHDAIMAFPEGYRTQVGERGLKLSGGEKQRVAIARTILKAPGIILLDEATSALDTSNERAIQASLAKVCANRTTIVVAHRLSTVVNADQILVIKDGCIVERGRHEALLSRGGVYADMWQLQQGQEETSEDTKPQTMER
# NRP1-CendR mod: modulators of CendR peptide binding to human neuropilin-1; O14786; FAM-RPARPAR peptide binding to NRP-1, fluorescence polarization; inhibition, % at 25 µM; 360,000 compounds, 0.85% hits;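 active = inhibition or corrected inhibition above about 18%, plus a signal ratio from 0.5 to 1.5, limit read from the data, passing the limit was not always enough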
# A number is an active result; – = inactive; · = no result shown.
SMILES,GSIS activator,iPSC survival up,ARNT-TACC3 inh,ABCB6 inh 2,NRP1-CendR mod
NC(=O)c1oc2ccccc2c1NC(=O)c1ccc(F)cc1,–,–,–,–,–
O=C(O)C[C@H]1CC[C@@H](NC(=O)CCN2CCCCC2)[C@@H](CO)O1,–,·,·,·,·
COc1cc(C=C2C(=O)C=CC2=O)ccc1O,52.4,–,·,–,–
Cc1cccc(N2CCN(S(=O)(=O)c3ccc4c(c3)C(C)(C)C(=O)N4C)CC2C)c1 (centres undefined),–,–,–,–,–
CC(=O)Nc1ccc(N/C(=N\S(=O)(=O)c2ccccc2)c2ccccc2)cc1,–,–,–,–,–
CC(=O)Nc1cccc(-c2ccnc3c2CC(C(=O)Nc2cccc(OC(F)(F)F)c2)O3)c1 (centres undefined),–,–,·,–,–
CCn1c(SCC(=O)c2ccccc2)nnc1-c1cccs1,·,–,–,–,32
Cc1ccc(C(=O)OCC(=O)c2ccc(Cl)s2)s1,–,–,–,–,34
Cc1noc(C)c1S(=O)(=O)Nc1ccc2c(c1)C(=O)N([C@@H](C)CO)C[C@@H](C)[C@H](CN(C)C(=O)Cc1ccccc1)OCCCC[C@@H](C)O2,–,·,–,·,·
O=[N+]([O-])c1ccc(Sc2cccc[n+]2[O-])c2nonc12,–,–,62,–,34
Cn1c(N)c(C(=O)Nc2ccc3ccccc3c2)sc1=S,86,–,–,–,–
O=C(Cn1cccc1C(=O)c1ccccc1)NCCC1=CCCCC1,–,–,–,–,23
C[C@H]1CN([C@@H](C)CO)C(=O)Cc2cc(NC(=O)Cc3ccccc3)ccc2O[C@@H]1CN(C)CC1CC1,–,·,–,·,·
COc1ccc(-c2nnc(NC(=O)c3ccc(S(=O)(=O)N(C)CC4CCCO4)cc3)o2)c(OC)c1 (centres undefined),–,–,45,–,–
CCCCc1cc(=O)oc2cc(OCc3cc(OC)c(OC)c(OC)c3)c(Cl)cc12,·,23,–,–,–
CCCn1nnnc1SCC(=O)N1CCCC1,·,–,–,–,–
C=CCn1c(SCC(=O)Nc2nccs2)nnc1-c1cc2cccc(OC)c2o1,·,–,–,72,–
CC1(C(=O)NCc2cccc(C(F)(F)F)c2)CCN1Cc1cc2ccccc2o1 (centres undefined),·,–,·,–,–
O=C(Nc1cccc(F)c1)N1CC(=O)N2[C@H](CO)[C@@H](c3ccc(C#CC4CC4)cc3)[C@@H]2C1,–,·,·,·,·
Cc1cc(Br)cc(Cl)c1OC(=O)c1ccncc1,94,–,–,–,–
COc1ccc(C[C@H]2CCc3cnnn3COC[C@@H](C(C)C)NC2=O)cc1,–,·,·,·,·
CCOc1cc(/C=N/NC(=O)C(C)Sc2ccccn2)ccc1O (centres undefined),69.7,–,–,–,–
CO[C@@H]1CN(C)C(=O)c2ccc(NC(=O)C3CC3)cc2OC[C@@H](C)N(C(=O)c2ccncc2)C[C@@H]1C,–,·,–,·,·
COc1cccc2cc(C(C)N(CCCN3CCOCC3)C(=S)Nc3cccc(C)c3)oc12 (centres undefined),–,–,–,–,39
COc1ccc(C)c2sc(N(CCCN(C)C)C(=O)c3ccc(S(=O)(=O)N4CCc5ccccc5C4)cc3)nc12,189,–,–,–,–
SMILES,GSIS activator,iPSC survival up,ARNT-TACC3 inh,ABCB6 inh 2,NRP1-CendR mod
CN1c2ccc(C#Cc3cccnc3)cc2[C@H]2[C@H](CCN2C(=O)C2CCCC2)[C@H]1CO,–,·,·,·,·
COCC(=O)N1[C@H](CO)[C@H](c2ccccc2)C12CN(C(=O)Nc1ccccc1F)C2,–,·,·,·,·
F[B-](F)(F)COCc1ccccc1C#Cc1ccccc1,98,·,·,·,·
CCNC(=O)C[C@H]1CC[C@@H]2[C@H](COC[C@H](O)CN2C(=O)Nc2cccc(OC)c2)O1,–,·,–,·,·
CN(Cc1ncc[nH]1)C(=O)CC1C(=O)NCCN1Cc1c(F)cccc1Cl (centres undefined),–,–,–,–,22.8
O=C(C[C@H]1C[C@H]2c3cc(NC(=O)Cc4ccncc4)ccc3O[C@H]2[C@H](CO)O1)NCc1cccnc1,–,·,–,·,·
COCC(=O)N1CCC2(CC1)CN(C(=O)Nc1ccccc1F)[C@H](CO)c1[nH]c3cc(OC)ccc3c12,–,·,·,·,·
O=C(CSc1nnc(-c2ccncc2)o1)Nc1ccccc1Cl,·,–,–,–,–
CCN1C(=O)[C@@H]2[C@@H](c3ccc(-c4cc(C(C)=O)cs4)cc3)N3CCC[C@@]3(C(=O)OC)[C@@H]2C1=O,–,–,–,–,24
CS(=O)(=O)Nc1ccc(C(=O)Nc2ccccc2-c2ccccc2)cc1,–,–,–,–,27

# Screening data: PubChem BioAssay, several laboratories
